According to PubChem BioAssay (NCATS):
Records with an inconclusive call do not appear. Activity calls are given as the source filed them. The call rests on the fitted dose curve; in most records, active means well fitted curve in the direction sought with a large enough effect; inconclusive means small, poorly fitted or top-dose-only effect, or another doubt; inactive means no such curve, though single readings can be large; an effect the other way counts as inactive or inconclusive.

Assays:
[1] = target: Rap guanine nucleotide exchange factor 3 (Homo sapiens) (UniProt O95398); assay: Confirmatory qHTS for antagonist of cAMP-regulated guanine nucleotide exchange factor 3 (EPAC1) (AID 1645880); further: nearly all actives have a fitted effect of over 55% in size; further: potency means the concentration at half of the fitted maximal effect
Chain of Rap guanine nucleotide exchange factor 3 (Homo sapiens) (O95398 whole entry, looked up): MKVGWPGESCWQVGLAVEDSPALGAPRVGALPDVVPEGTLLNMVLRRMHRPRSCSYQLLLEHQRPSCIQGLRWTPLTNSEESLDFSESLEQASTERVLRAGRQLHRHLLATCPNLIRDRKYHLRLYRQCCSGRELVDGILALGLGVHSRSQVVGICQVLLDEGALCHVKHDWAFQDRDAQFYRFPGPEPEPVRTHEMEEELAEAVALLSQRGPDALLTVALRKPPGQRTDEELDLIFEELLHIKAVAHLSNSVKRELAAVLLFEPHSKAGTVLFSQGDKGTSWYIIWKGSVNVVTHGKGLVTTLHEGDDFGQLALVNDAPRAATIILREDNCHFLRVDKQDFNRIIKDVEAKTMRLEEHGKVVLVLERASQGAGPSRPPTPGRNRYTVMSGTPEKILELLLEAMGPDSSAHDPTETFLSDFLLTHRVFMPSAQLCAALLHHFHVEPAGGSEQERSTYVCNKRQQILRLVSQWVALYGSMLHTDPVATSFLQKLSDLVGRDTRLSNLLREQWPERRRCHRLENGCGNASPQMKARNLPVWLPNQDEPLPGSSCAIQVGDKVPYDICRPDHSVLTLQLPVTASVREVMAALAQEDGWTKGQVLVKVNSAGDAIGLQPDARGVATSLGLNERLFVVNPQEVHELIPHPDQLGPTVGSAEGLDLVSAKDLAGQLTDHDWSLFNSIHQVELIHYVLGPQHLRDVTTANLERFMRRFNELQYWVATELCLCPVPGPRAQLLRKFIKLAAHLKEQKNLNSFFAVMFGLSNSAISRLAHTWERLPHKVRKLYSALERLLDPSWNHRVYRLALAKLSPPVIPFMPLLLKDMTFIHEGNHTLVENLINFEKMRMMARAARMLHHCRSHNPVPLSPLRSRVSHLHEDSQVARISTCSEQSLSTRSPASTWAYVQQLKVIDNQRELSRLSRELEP
In short: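 Released BODIPY-GDP fluoresces less than Rap1-bound BODIPY-GDP; the signal is followed at 480/540 nm at 5-min intervals over 30 min, after 5 min at room temperature. Reactions contain 100 nM EPAC1, 250 nM RAP1B-BODIPY-GDP and 50 uM GDP; results are normalized to ATA and DMSO.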

[2] = target: Rap guanine nucleotide exchange factor 3 (Homo sapiens) (UniProt O95398); assay: Confirmatory qHTS for agonist of cAMP-regulated guanine nucleotide exchange factor 3 (EPAC1) (AID 1645881); further: nearly all actives have a fitted effect of over 75% in size; further: potency means the concentration at half of the fitted maximal effect;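 on activation: EPAC1 catalysed release of BODIPY-GDP from Rap1B seen as fluorescence loss; 100% = effect of cAMP agonist control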
[3] = target: Rap guanine nucleotide exchange factor 4 (Homo sapiens) (UniProt Q8WZA2); assay: Confirmatory qHTS for agonist of cAMP-regulated guanine nucleotide exchange factor 4 (EPAC2) (AID 1645884);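 further: nucleotide exchange releases bodipy-GDP from Rap1 and this lowers its fluorescence; nearly all actives have a fitted effect of over 65% in size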; further: potency means the concentration at half of the fitted maximal effect; on activation: on the % scale 0 is the no-effect control and ±100 the full control effect
Chain of Rap guanine nucleotide exchange factor 4 (Homo sapiens) (Q8WZA2 whole entry, looked up): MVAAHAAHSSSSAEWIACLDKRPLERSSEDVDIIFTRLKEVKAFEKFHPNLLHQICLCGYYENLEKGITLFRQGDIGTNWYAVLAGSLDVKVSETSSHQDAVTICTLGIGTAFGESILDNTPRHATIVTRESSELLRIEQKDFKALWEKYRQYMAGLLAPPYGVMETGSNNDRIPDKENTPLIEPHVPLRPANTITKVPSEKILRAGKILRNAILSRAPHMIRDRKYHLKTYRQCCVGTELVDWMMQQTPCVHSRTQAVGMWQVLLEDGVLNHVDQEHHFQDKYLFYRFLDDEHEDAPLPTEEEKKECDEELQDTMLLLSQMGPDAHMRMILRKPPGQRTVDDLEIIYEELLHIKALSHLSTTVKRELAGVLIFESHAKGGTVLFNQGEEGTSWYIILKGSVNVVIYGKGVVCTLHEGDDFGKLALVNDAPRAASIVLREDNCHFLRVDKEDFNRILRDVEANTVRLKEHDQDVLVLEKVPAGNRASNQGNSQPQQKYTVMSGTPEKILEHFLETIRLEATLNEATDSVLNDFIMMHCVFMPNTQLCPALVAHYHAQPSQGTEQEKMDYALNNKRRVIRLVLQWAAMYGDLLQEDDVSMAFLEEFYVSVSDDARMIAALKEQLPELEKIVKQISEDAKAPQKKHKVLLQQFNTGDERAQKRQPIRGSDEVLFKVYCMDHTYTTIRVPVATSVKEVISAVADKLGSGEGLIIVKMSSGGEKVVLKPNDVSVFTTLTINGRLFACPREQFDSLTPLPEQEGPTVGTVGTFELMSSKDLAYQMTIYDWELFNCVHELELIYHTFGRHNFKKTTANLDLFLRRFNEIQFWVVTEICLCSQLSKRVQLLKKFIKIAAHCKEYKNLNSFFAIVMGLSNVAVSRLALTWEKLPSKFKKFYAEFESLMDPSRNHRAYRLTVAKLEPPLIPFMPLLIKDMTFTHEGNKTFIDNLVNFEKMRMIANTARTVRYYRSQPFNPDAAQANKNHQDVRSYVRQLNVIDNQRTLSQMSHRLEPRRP

[4] = target: Rap guanine nucleotide exchange factor 4 (Homo sapiens) (UniProt Q8WZA2); assay: Confirmatory qHTS for antagonist of cAMP-regulated guanine nucleotide exchange factor 4 (EPAC2) (AID 1645885); further: nearly all actives have a fitted effect of over 25% in size; further: potency means the concentration at half of the fitted maximal effect; on activity change, negative = inhibition: on the % scale 0 is the no-effect control and ±100 the full control effect
[5] = target: Rap guanine nucleotide exchange factor 3 (Homo sapiens) (UniProt O95398); assay: Counterscreen qHTS for antagonist of cAMP-regulated guanine nucleotide exchange factor 3 (EPAC1) (AID 1645888); further: % of control where 0% means no effect
In short: (§1)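 Rap1B–BODIPY-GDP (250 nM) with 50 uM GDP; compounds pin-transferred to 9.74 nM–152 uM final (activator) or from 7.32 nM upwards (inhibitor). Fluorescence Ex/Em 480/540 nm read at 5 and 30 min, then after adding cAMP or buffer, at room temperature.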

[6] = target: Rap guanine nucleotide exchange factor 3 (Homo sapiens) (UniProt O95398); assay: Counterscreen qHTS for agonist of cAMP-regulated guanine nucleotide exchange factor 3 (EPAC1) (AID 1645889); further: nearly all actives have a fitted effect of over 40% in size; further: potency means the concentration at half of the fitted maximal effect; on activation: % of control where 0% means no effect
In short: as §1

Cc1ccc(OCC(=O)Nc2ccccc2N2CCCC2)c(C)c1
inactive: Potency [1] | Potency [2] | Potency [3] | Potency [4] | Potency [5] | Potency [6]

COC(=O)CSc1nc2c(c(=O)n(C)c(=O)n2C)n1CCCc1ccccc1
inactive: Potency [1] | Potency [2] | activation [3] 4.31% [at 17.1 µM, percent relative to cAMP agonist control] | Potency [4] | activity change, negative = inhibition [5] -3.64% [at 30.8 µM] | activation [6] 0.96% [at 30.8 µM]

CC(C)(C)C(=O)NCc1ccc(C(=O)CN2C(=O)NC3(CCCC3)C2=O)s1
inactive: Potency [1] | Potency [2] | Potency [3] | Potency [4] | Potency [5] | Potency [6]

CC1(C)CC[C@]2(C(=O)n3ccnc3)CC[C@]3(C)[C@H](C(=O)C=C4[C@@]5(C)C=C(C#N)C(=O)C(C)(C)[C@@H]5CC[C@]43C)[C@@H]2C1
inactive: Potency [2] | activation [3] -11.4% [at 17.1 µM, percent relative to cAMP agonist control] | Potency [4] | activity change, negative = inhibition [5] -3.92% [at 30.8 µM] | activation [6] 18.4% [at 30.8 µM]
active: Potency [1] 14.1 µM

COc1ccc(CNC(=O)c2cc(=O)c3cc(C)ccc3o2)cc1
inactive: Potency [1] | Potency [2] | Potency [3] | Potency [4] | Potency [5] | Potency [6]

N#Cc1cc(C(=O)c2cc(F)ccc2O)cn(-c2nccs2)c1=O
inactive: Potency [1] | Potency [4] | Potency [5]
active: Potency [2] 100 µM | Potency [3] 112 µM | Potency [6] 39.8 µM

C=CCSc1nc(-c2ccc(OC)cc2)c(C#N)c(=O)n1CC=C
inactive: Potency [1] | Potency [2] | activation [3] 1.63% [at 17.1 µM, percent relative to cAMP agonist control] | Potency [4] | activity change, negative = inhibition [5] -30% [at 30.8 µM] | activation [6] -17.1% [at 30.8 µM]

Cc1sc2ncnc(N3CCCC(C)C3)c2c1C (stereo not drawn)
inactive: Potency [1] | Potency [2] | Potency [3] | Potency [4] | Potency [5] | Potency [6]

Nc1c(-c2nc(-c3cccs3)no2)nnn1-c1cccc(Cl)c1
inactive: Potency [1] | Potency [2] | Potency [3] | outcome [4] inactive [at 12.7 µM] | Potency [5] | Potency [6]

CCN(CC)c1ccc(C(=O)OCC(=O)NCC2CCCO2)cc1 (stereo not drawn)
inactive: Potency [1] | Potency [2] | activation [3] 4.19% [at 17.1 µM, percent relative to cAMP agonist control] | Potency [4] | activity change, negative = inhibition [5] -1.2% [at 30.8 µM] | activation [6] 25.8% [at 30.8 µM]

CC(C)N(Cc1cn(C)nc1-c1cccc(Cl)c1)Cc1nccn1C
inactive: Potency [1] | Potency [2] | activation [3] 1.24% [at 17.1 µM, percent relative to cAMP agonist control] | Potency [4] | activity change, negative = inhibition [5] -5.68% [at 30.8 µM] | activation [6] 15% [at 30.8 µM]

CCC(=O)Nc1ccc(C(=O)NNC(=O)c2ccc([N+](=O)[O-])cc2)cc1
inactive: Potency [1] | Potency [2] | Potency [3] | Potency [4] | Potency [5] | Potency [6]

CC(=O)N1CCN(C(=O)COc2ccc(Br)cc2)CC1
inactive: Potency [1] | Potency [2] | Potency [3] | Potency [4] | Potency [5] | Potency [6]

CN1CCC/C1=C/C=C1\SC(=S)NC1=O
inactive: Potency [1] | Potency [4] | Potency [5]
active: Potency [2] 89.1 µM | Potency [3] 100 µM | Potency [6] 39.8 µM

COc1ccccc1OCC(=O)Nc1cccc(S(=O)(=O)NC2=NCCCCC2)c1
inactive: Potency [1] | Potency [2] | Potency [3] | Potency [4] | Potency [5] | Potency [6]

Cc1ccc(S(=O)(=O)/N=C2\C=C(Nc3cccc(C(=O)O)c3)C(=O)c3ccccc32)c(C)c1
active: Potency [1] 26.9 µM
inactive: Potency [2] | Potency [3] | Potency [4] | Potency [5] | Potency [6]

CC1(C(=O)NS(=O)(=O)c2ccc(C#N)cc2)CCN1C(=O)C1(c2ccccc2)CCCC1 (stereo not drawn)
active: Potency [1] 37.9 µM | Potency [4] 33.8 µM
inactive: Potency [2] | Potency [3] | Potency [5] | Potency [6]

O=C(OC1CCOC1=O)c1ccc(-c2nc3ccccc3s2)s1 (stereo not drawn)
inactive: Potency [1] | Potency [2] | Potency [3] | outcome [4] inactive [at 12.7 µM] | Potency [5] | Potency [6]

COc1ccccc1OCCCSc1nc(-c2ccc(C(C)(C)C)cc2)nc2cc(=O)[nH]n12
active: Potency [1] 67.5 µM
inactive: Potency [2] | Potency [3] | Potency [4] | Potency [5] | Potency [6]

Cc1onc(-c2c(F)cccc2Cl)c1C(=O)Oc1ccccc1
inactive: Potency [1] | Potency [2] | activation [3] 1.99% [at 17.1 µM, percent relative to cAMP agonist control] | Potency [4] | activity change, negative = inhibition [5] -3.3% [at 30.8 µM] | activation [6] 7.91% [at 30.8 µM]

CCOc1cc(/C=N/NC(=O)c2ccc3c(c2)OCCO3)cc(Br)c1O
active: Potency [1] 30.1 µM
inactive: Potency [2] | Potency [3] | Potency [4] | Potency [5] | Potency [6]

CCOc1cc(-c2nnc(NC(=O)C3=COCCO3)o2)cc(OCC)c1OCC
inactive: Potency [1] | Potency [2] | activation [3] -6.21% [at 17.1 µM, percent relative to cAMP agonist control] | Potency [4] | activity change, negative = inhibition [5] 3.19% [at 30.8 µM] | activation [6] 5.03% [at 30.8 µM]

COc1cccc(C2=NN(C(C)=O)C(c3cccs3)C2)c1 (stereo not drawn)
inactive: Potency [1] | Potency [2] | Potency [3] | Potency [4] | Potency [5] | Potency [6]

COc1ccccc1NC(=O)COC(=O)c1ccc([N+](=O)[O-])s1
active: Potency [1] 21.3 µM
inactive: Potency [2] | Potency [3] | Potency [4] | Potency [5] | Potency [6]

CC(C)(C)C(=O)Nc1ccc2nc(SCC(=O)N3CCc4ccccc43)sc2c1
inactive: Potency [1] | Potency [2] | Potency [3] | Potency [4] | Potency [5] | Potency [6]

O=C1C(Cl)=C(N2CCC(C(=O)O)CC2)C(=O)c2ccccc21
inactive: Potency [1] | Potency [2] | Potency [3] | Potency [4] | Potency [5]
active: Potency [6] 15.8 µM

CC(OC(=O)CCN1C(=O)C2CC=CCC2C1=O)C(=O)Nc1cccc(C#N)c1 (stereo not drawn)
inactive: Potency [1] | Potency [2] | activation [3] 3.57% [at 17.1 µM, percent relative to cAMP agonist control] | Potency [4] | activity change, negative = inhibition [5] -8.99% [at 30.8 µM] | activation [6] 3.18% [at 30.8 µM]

N#Cc1cc(C(=O)c2ccccc2O)cn(-c2nccs2)c1=O
inactive: Potency [1] | Potency [5]
active: Potency [2] 112 µM | Potency [3] 100 µM | Potency [4] 47.8 µM | Potency [6] 39.8 µM

CC(OC(=O)c1nn(C)c(=O)c2ccccc12)C(=O)NC1CCCCC1C (stereo not drawn)
inactive: Potency [1] | Potency [2] | Potency [3] | Potency [4] | Potency [5] | Potency [6]

O=C(c1ccc2c(c1)N(Cc1ccccc1)CCS2)N1CCCCC1
inactive: Potency [1] | Potency [2] | Potency [3] | Potency [4] | Potency [5] | Potency [6]

COc1cccc2c(N/N=C/c3ccco3)cc(C)nc12
inactive: Potency [1] | Potency [2] | Potency [3] | Potency [4] | Potency [5] | Potency [6]

CC(C)CC(C(=O)NC1CCCCC1)N(Cc1ccccc1)C(=O)c1snc(C(N)=O)c1N (stereo not drawn)
inactive: Potency [1] | Potency [2] | activation [3] 1.37% [at 17.1 µM, percent relative to cAMP agonist control] | Potency [4] | activity change, negative = inhibition [5] -17.8% [at 30.8 µM] | activation [6] 19% [at 30.8 µM]

C=CCOC(=O)C1=C(C)Nc2nnnn2C1c1cccs1 (stereo not drawn)
inactive: Potency [1] | Potency [2] | Potency [3] | Potency [4] | Potency [5] | Potency [6]

Cc1cccc(NC(=O)c2c(NC(=O)C(F)(F)F)sc3c2CCCCC3)c1
active: Potency [1] 42.6 µM
inactive: Potency [2] | Potency [3] | Potency [4] | Potency [5] | Potency [6]

Cn1c2ccccc2c2cc(/C=N/NC(=O)c3cc(O)ccc3O)ccc21
active: Potency [1] 25.1 µM
inactive: Potency [2] | activation [3] -2.01% [at 17.1 µM, percent relative to cAMP agonist control] | Potency [4] | activity change, negative = inhibition [5] -0.77% [at 30.8 µM] | activation [6] 29.4% [at 30.8 µM]

CCCCNC(=O)Cn1nc(N2CCN(c3ccccc3OC)CC2)ccc1=O
inactive: Potency [1] | Potency [2] | Potency [3] | Potency [4] | Potency [5] | Potency [6]

COCCOC(=O)C(C#N)c1nc2ccccc2nc1N1CCN(Cc2ccccc2)CC1 (stereo not drawn)
inactive: Potency [1] | Potency [2] | activation [3] 10.5% [at 17.1 µM, percent relative to cAMP agonist control] | Potency [4] | activity change, negative = inhibition [5] 4.89% [at 30.8 µM] | activation [6] 38.2% [at 30.8 µM]

CC(C)OC(=O)NC(c1ccccc1)C(Cl)(Cl)Cl (stereo not drawn)
inactive: Potency [1] | Potency [2] | activation [3] 4.21% [at 17.1 µM, percent relative to cAMP agonist control] | Potency [4] | activity change, negative = inhibition [5] -2.25% [at 30.8 µM] | activation [6] 7.19% [at 30.8 µM]

O=C(N/N=C/C=C\c1ccco1)c1ccccn1
active: Potency [1] 6.01 µM
inactive: Potency [2] | Potency [3] | Potency [4] | Potency [5] | Potency [6]

CCOC(=O)C1=NNC2(CC(=O)N(c3cc(C)cc(C)c3)C2=O)C1 (stereo not drawn)
inactive: Potency [1] | Potency [2] | Potency [3] | Potency [4] | Potency [5] | Potency [6]

CC(=O)CCc1oc2ccc(C)cc2c1-c1ccc(C)o1
inactive: Potency [1] | Potency [2] | activation [3] 9.77% [at 17.1 µM, percent relative to cAMP agonist control] | Potency [4] | activity change, negative = inhibition [5] -33.7% [at 30.8 µM] | activation [6] 31.9% [at 30.8 µM]

CCCCSc1nc2c(c(=O)n1CC)SC(C)C2 (stereo not drawn)
inactive: Potency [1] | Potency [2] | activation [3] -4.2% [at 17.1 µM, percent relative to cAMP agonist control] | Potency [4] | activity change, negative = inhibition [5] 2.79% [at 30.8 µM] | activation [6] 5.23% [at 30.8 µM]

COc1ccc(-c2nnc(SCC(=O)c3ccco3)n2-c2ccccc2)cc1
inactive: Potency [1] | Potency [2] | activation [3] 3.77% [at 17.1 µM, percent relative to cAMP agonist control] | Potency [4] | activity change, negative = inhibition [5] -13.6% [at 30.8 µM] | activation [6] 4.19% [at 30.8 µM]
